Experimental data as given in PubChem BioAssay (NCATS).
Several values for one entry are separate records, joined by “and”; a condition that tells them apart may be missing. Identical values can stand only once. Records with an inconclusive call do not appear. A number with no mark means an inactive call. Activity calls are given as the source filed them. Calls follow the shape of the dose curve; as a rule, active = well fitted curve in the direction sought with a large enough effect; inconclusive = small, poorly fitted or top-dose-only effect, or another doubt; inactive = no such curve, though single readings can be large; an effect the other way counts as inactive or inconclusive.

How the values were obtained:
PA-1 = assay: Primary qHTS to identify gynecologic anti-cancer compounds using libraries of approved drugs and bioactive compounds (AID 1345084); details: Gynecologic cancer cell panel viability, ATPlite luminescence, 48 h; series mostly up to 57.5 µM; also: nearly all actives have a fitted effect of over 55% in size
Procedure, shortened: (§1)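 Measured: luminescence after ATPlite addition (15 min, RT). Exposure: 48 h, 37 C, 5% CO2.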

SKOV3 = assay: as above; details: Gynecologic cancer cell panel viability, ATPlite luminescence, 48 h; series mostly up to 57.5 µM
Procedure, shortened: as §1

Tov-21-G = assay: as above; details: Gynecologic cancer cell panel viability, ATPlite luminescence, 48 h; series mostly up to 57.5 µM
Procedure, shortened: as §1

Tov112D = assay: as above; details: Gynecologic cancer cell panel viability, ATPlite luminescence, 48 h; series mostly up to 57.5 µM
Procedure, shortened: as §1

[1] = qHTS assay to identify inhibitors of the type 1 interferon - major histocompatibility complex class I in skeletal muscle: Counter screen cell viability and HiBit confirmation (AID 1347412); details: iHSKM muscle cells + IFN-b, HiBiT or CellTiter-Glo, 24 h; also: nearly all actives have a fitted effect of over 60% in size
Procedure, shortened: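 CRISPR HLA-B*08:01-HiBit immortalized human myoblasts (C25cl48) stimulated with 4 ng/ml IFN-beta and compounds (12-point 1:3, top 46 uM final) for 24 h at 37 C. Duplicate plates read by HiBit lytic luminescence or CellTiter Glo ATP.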
% is scaled to controls: 0 for no effect and ±100 for the full control effect; potency is read from the fitted curve at half-maximal effect.

## COc1cc(Br)c(Nc2nc(-c3c(C)nc4ncccn34)cs2)c(Br)c1
PA-1
  Potency: 4.47 µM (active)
SKOV3
  Potency: 8.91 µM (active)
Tov-21-G
  Potency: 10 µM (active)

## Cc1ccc(-c2ccc3ncc4c(c3n2)n(C2CCN(C(=O)[C@H](C)O)CC2)c(=O)n4C)cn1
PA-1
  Potency: 0.631 µM (active)
SKOV3
  Potency: 1.41 µM (active)
Tov112D
  Potency: 0.0891 µM (active)

## COc1cc(C2c3cc4c(c(O)c3CC(CO)C2C(=O)O)OCO4)cc(OC)c1O (stereo unspecified)
PA-1
  Potency: 2 µM (active)
SKOV3
  Potency: 11.2 µM (active)
Tov112D
  Potency: 4.47 µM (active)

## NC[C@@](O)(c1ccc(Cl)cc1)c1ccc(-c2cn[nH]c2)cc1
PA-1
  Potency: 15.8 µM (active)
SKOV3
  Potency: 20 µM (active)
Tov-21-G
  Potency: 10 µM (active)
Tov112D
  Potency: 25.1 µM (active)
[1]; HiBiT
  Potency: 6.25 µM (active)
[1]; Viability
  Potency: 8.83 µM (active)

## N[C@H]1Cc2ccccc2N(O)C1=O
PA-1
  Potency: inactive
SKOV3
  Potency: inactive
Tov-21-G
  Potency: inactive
Tov112D
  Potency: inactive

## CCCCNc1ncc2c(-c3ccc(CN4CCN(C)CC4)cc3)cn(C3CCC(O)CC3)c2n1 (stereo unspecified)
PA-1
  Potency: 6.31 µM (active)
SKOV3
  Potency: 3.55 µM (active)
Tov-21-G
  Potency: 7.94 µM (active)
[1]; HiBiT
  Potency: 3.94 µM (active) and 14 µM (active)
[1]; Viability
  Potency: 7.01 µM (active)

## CC(C)(C#N)c1ccc(N2C(=O)OCc3cnc4ccc(-c5cnc6ccccc6c5)cc4c32)cc1
PA-1
  Potency: 12.6 µM (active)
SKOV3
  Potency: 2.82 µM (active)
Tov-21-G
  Potency: 10 µM (active)

## O=S(=O)(c1ccccc1)c1cnc2c(N3CCNCC3)cccc2c1
PA-1
  Potency: inactive
Tov-21-G
  Potency: inactive

## CNC(=O)c1ccccc1Nc1nc(Nc2ccc3c(c2OC)CCCC(N2CCN(CCO)CC2)C3)ncc1Cl (stereo unspecified)
PA-1
  Potency: 11.2 µM (active)
SKOV3
  Potency: 3.98 µM (active)
Tov-21-G
  Potency: 10 µM (active)

## C=C(CCC1=C(C)[C@H]2[C@H](CC3[C@@H]4CC=C5C[C@@H](O)C[C@@H](O)[C@]5(C)C4[C@H](O)C[C@@]32C)O1)CO[C@@H]1O[C@H](CO)[C@@H](O)[C@H](O)[C@H]1O (stereo partly specified)
PA-1
  Potency: 3.16 µM (active)
SKOV3
  Potency: 2.82 µM (active)
Tov-21-G
  Potency: 2.51 µM (active)
Tov112D
  Potency: 1.12 µM (active)

## Cc1nc([C@](C)(O)CO)sc1-c1cnc(N)c(O[C@H](C)c2cc(F)ccc2-n2nccn2)c1
PA-1
  Potency: 11.2 µM (active)
SKOV3
  Potency: inactive
Tov112D
  Potency: inactive

## C=C1C(=O)O[C@@H]2C/C(C)=C\C(=O)/C=C(\C)[C@@H](OC(=O)/C(C)=C\C)[C@H](O)[C@@H]12
PA-1
  Potency: 2.82 µM (active)
SKOV3
  Potency: 11.2 µM (active)
Tov-21-G
  Potency: 7.94 µM (active)
Tov112D
  Potency: 11.2 µM (active)

## CCCCc1nc2cc(/C=C/C(=O)NO)ccc2n1CCN(CC)CC
PA-1
  Potency: 0.631 µM (active)
SKOV3
  Potency: 3.98 µM (active)
Tov-21-G
  Potency: 7.94 µM (active)
Tov112D
  Potency: 3.16 µM (active)
[1]; HiBiT
  Potency: 1.11 µM (active)
[1]; Viability, at 45.9 µM (top of the series)
  activity change, negative = inhibition: 3.05%

## CCC(C)/C=C(C)/C=C/c1cc2c(cn1)C(=O)C(C)(OC(C)=O)C(O)=C2Cl (stereo unspecified)
PA-1
  Potency: inactive
SKOV3
  Potency: inactive
Tov-21-G
  Potency: inactive
Tov112D
  Potency: inactive

## C/C=C/C=C/C(O)=C1\C(=O)[C@]2(C)C3C(C(=O)CC/C=C/C)=C(O)C4(C)C1[C@]1(C)O[C@@]4(O)[C@@]3(C)O[C@@]12O
PA-1
  Potency: inactive
SKOV3
  Potency: inactive
Tov-21-G
  Potency: inactive
Tov112D
  Potency: inactive

## O=C1OCc2cc3cccc(O[C@@H]4O[C@H](CO)[C@@H](O)[C@H](O)[C@H]4O)c3c(O)c21
PA-1
  Potency: inactive
SKOV3
  Potency: inactive
Tov-21-G
  Potency: inactive
Tov112D
  Potency: inactive

## CC(C)C(CO)Nc1nc(Nc2cc(N)cc(Cl)c2)c2ncn(C(C)C)c2n1 (stereo unspecified)
PA-1
  Potency: 14.1 µM (active)
SKOV3
  Potency: 28.2 µM (active)
Tov-21-G
  Potency: 22.4 µM (active)
Tov112D
  Potency: 20 µM (active)

## CCC(C(=O)O)c1ccc(N2Cc3ccccc3C2=O)cc1 (stereo unspecified)
PA-1
  Potency: inactive
SKOV3
  Potency: inactive
Tov-21-G
  Potency: inactive
Tov112D
  Potency: inactive

## Cc1cnc(Nc2ccc(F)cc2Cl)nc1-c1c[nH]c(C(=O)NC(CO)c2cccc(Cl)c2)c1 (stereo unspecified)
PA-1
  Potency: 8.91 µM (active)
SKOV3
  Potency: inactive
Tov112D
  Potency: inactive

## CCN(CC)CCN(Cc1ccc(-c2ccc(C(F)(F)F)cc2)cc1)C(=O)Cn1c(SCc2ccc(F)cc2)nc(=O)c2c1CCC2
PA-1
  Potency: 28.2 µM (active)
SKOV3
  Potency: 7.94 µM (active)
Tov112D
  Potency: 35.5 µM (active)

## C(#Cc1nc2ncccc2nc1OCCN1CCCC1)c1ccccc1
PA-1
  Potency: 6.31 µM (active)
SKOV3
  Potency: 14.1 µM (active)
Tov-21-G
  Potency: 14.1 µM (active)
Tov112D
  Potency: 14.1 µM (active)

## O=C(C(c1ccccc1)c1ccccc1)N1CCN(CC(O)COc2cccc3ncccc23)CC1 (stereo unspecified)
PA-1
  Potency: inactive
SKOV3
  Potency: inactive
Tov-21-G
  Potency: inactive
Tov112D
  Potency: inactive

## CNC(=S)NS(=O)(=O)c1cc(CCNC(=O)c2cc(Cl)ccc2OC)ccc1OC
PA-1
  Potency: inactive
SKOV3
  Potency: inactive
Tov-21-G
  Potency: inactive
Tov112D
  Potency: inactive

## CO[C@H]1C[C@@H]2CC[C@@H](C)[C@@](O)(O2)C(=O)C(=O)N2CCCC[C@H]2C(=O)O[C@H]([C@H](C)C[C@@H]2CC[C@@H](OP(C)(C)=O)[C@H](OC)C2)CC(=O)[C@H](C)/C=C(\C)[C@@H](O)[C@@H](OC)C(=O)[C@H](C)C[C@H](C)/C=C/C=C/C=C/1C
PA-1
  Potency: inactive
SKOV3
  Potency: inactive
Tov-21-G
  Potency: inactive
Tov112D
  Potency: inactive
